# Most compounds without a hit are left out; they make up all but 3.1% or so of the library.
# p53ts 39C kill: cytotoxicity in p53ts cells at nonpermissive temperature | 1.5% of 130,000 active | H1299-p53A138V viability at 39C, ATP luminescence, 24 h | Potency, µM (titrated, usually from 46.1 µM), without a hit: at the top dose activity change, negative = cell killing, hits mostly cytotoxic; note: % is set by controls: 0 for no effect and ±100 for the full control effect; nearly all actives have a fitted effect of over 55% in size
# IkB signaling: suppresses IkB signaling in ABC-DLBCL reporter cells. 0.04% of 110,000 active. ABC-DLBCL IkBa-CBG/CBR dual luciferase ratio, 4 h; response scale: scaled: untreated 0%, proteasome inhibitor 100%. AID 445. Potency, µM (series often up to 57.1 µM), without a hit: top-dose IkBa stabilization activation; active = well fitted curve in the direction sought with a large enough effect in the signal ratio, not every such curve was filed as active; inconclusive = small, poorly fitted or top-dose-only effect, or a change in a side signal; the % refers to the signal ratio;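 note: the direction sought is a rising ratio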
#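 Curves were fitted separately to fusion (green), unfused (red) and ratio luminescence, then classed by r2, magnitude and activity. Cells: OCI-Ly3, 4 h compound plus doxycycline at 37C; 10 uM MG-132 defined full response.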
# Peg3 imprint: induces erasure of genomic imprints in mouse ES cells; Potency, µM (doses to about 60.7 µM), for the others: at the top dose activity change, positive = activation, usual class: activators; 0.02% of 110,000 active; mouse ES Peg3-LacZ reporter, beta-gal luminescence, 40 h
#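 Each well holds 300 Peg3LacZ-Neo (maternal) female ES cells incubated 40 h at 37C, 5% CO2. LacZ is measured by BetaGlo luminescence, with AC50 and maximum efficacy derived from dose-response curves.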
# p53ts 32C kill: cytotoxicity in p53ts cells at permissive temperature. Potency, µM (doses to about 46.1 µM), inactives show at the highest dose activity change, negative = cytotoxicity, usual class: cytotoxic. H1299-p53A138V at 32C, ATP luminescence viability, 24 h. 0.93% of 130,000 active;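 note: 0% = DMSO and -100% = full killing by reference compound; nearly all actives have a fitted effect of over 55% in size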
#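 H1299-p53 A138V cells (temperature-sensitive p53) exposed 24 h to up to 46 uM compound at 32C, where p53 is wild-type in conformation. Viability read as ATP luminescence and normalised to DMSO and 100 uM tamoxifen. AC50 fitted with the Hill equation.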
# TSHR agonist: activates the human thyroid stimulating hormone receptor; 0.48% of 73,000 active; Potency, µM (series often up to 57.1 µM), for inactives: at the highest dose activation, hits mostly activators; HEK293-CNG-TSHR cells (CNG channel as cAMP sensor), membrane potential dye, cAMP; active = well fitted activation curve with a large enough effect in the main read-out, with a control signal flat, not every such curve was filed as active; inconclusive = small, poorly fitted or top-dose-only effect, or a change in a side signal; inactive = no such curve, though single readings can be large or run the other way; % of control where 0% means no effect;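 note: the control signal comes from parental cells without the receptor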
# Target sequence (P16473 whole entry, looked up): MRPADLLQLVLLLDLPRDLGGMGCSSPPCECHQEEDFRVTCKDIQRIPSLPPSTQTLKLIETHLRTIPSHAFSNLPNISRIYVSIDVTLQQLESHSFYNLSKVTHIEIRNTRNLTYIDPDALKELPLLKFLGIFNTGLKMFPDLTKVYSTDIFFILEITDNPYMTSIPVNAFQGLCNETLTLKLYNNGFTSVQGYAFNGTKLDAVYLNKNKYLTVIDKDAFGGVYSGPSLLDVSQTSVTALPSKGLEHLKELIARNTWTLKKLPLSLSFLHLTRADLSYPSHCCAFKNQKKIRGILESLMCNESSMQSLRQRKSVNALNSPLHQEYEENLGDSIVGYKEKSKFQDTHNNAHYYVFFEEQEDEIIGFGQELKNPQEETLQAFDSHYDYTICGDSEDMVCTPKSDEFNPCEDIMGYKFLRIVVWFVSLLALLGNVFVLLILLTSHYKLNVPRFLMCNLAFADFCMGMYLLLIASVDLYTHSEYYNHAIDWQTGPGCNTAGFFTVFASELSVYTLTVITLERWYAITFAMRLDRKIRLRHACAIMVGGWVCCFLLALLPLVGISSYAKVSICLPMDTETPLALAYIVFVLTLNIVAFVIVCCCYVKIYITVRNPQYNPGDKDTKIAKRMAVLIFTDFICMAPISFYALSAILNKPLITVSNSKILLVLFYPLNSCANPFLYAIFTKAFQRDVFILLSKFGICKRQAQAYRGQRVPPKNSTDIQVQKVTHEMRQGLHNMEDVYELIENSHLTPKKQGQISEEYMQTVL
#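 HEK 293 cells stably expressing TSHR and a cAMP-gated CNG channel; parental CNG-only cells as counterscreen. Cells preloaded 60 min with membrane potential dye plus 100 uM RO 20-1724, then compound 30 min; fluorescence read at 590 nm.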
# HEK293 cAMP cs: counter-screen for TSHR agonists: cAMP increase in parental HEK293 | 2.5% of 73,000 active | parental HEK293 CNG cAMP sensor, membrane potential fluorescence | Potency, µM (highest dose often 57.1 µM), inactives show at the top dose activation, actives largely listed as activators | AID 938; note: % of control where 0% means no effect; nearly all actives have a fitted effect of over 55% in size
#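 Parental HEK 293 cells stably expressing a cAMP-gated CNG channel were loaded with membrane potential dye containing 100 uM RO 20-1724 for 60 min. Compound added for 30 min; depolarization read as fluorescence intensity at 590 nm.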
# The depositor's hits bear a star; ? = inconclusive; . = not tested or not shown; ! = repeats disagree; [ ] = dose if it differs, or a comment. Unless noted, calls come from the whole dose curve; as a rule, active = well fitted curve in the direction sought with a large enough effect; inconclusive = small, poorly fitted or top-dose-only effect, or another doubt; inactive = no such curve, though single readings can be large; an effect the other way counts as inactive or inconclusive. Potency is the fitted concentration of half-maximal effect.
SMILES,p53ts 39C kill,IkB signaling,Peg3 imprint,p53ts 32C kill,TSHR agonist,HEK293 cAMP cs
CN(Cc1ccccc1)c1oc(COc2ccccc2F)nc1C#N,13.1%,2.3%,-11.0%,2.3%,?,25.1µM*
Cc1noc(C)c1CN1C(=O)NC(Cc2ccccc2)(Cc2ccccc2)C1=O,-1.2%,4.9%,-13.6%,4.7%,25.1µM*,-0.5%
Cc1c(/C=C/C(=O)c2ccc(Cl)s2)cnn1C,-3.5%,.,.,-3.3%,.,.
Cc1ccc(N2CCN(S(=O)(=O)c3ccc(Cl)c4ccccc34)CC2)c(C)c1,2.0%,?,-1.3%[10.9 µM],-1.7%,.,.
CCc1nnc(NC(=O)c2ccc(S(=O)(=O)N(CC(C)C)CC(C)C)cc2)o1,12.6µM*,1.8%,-20.6%,-3.2%,8.3%,12.8%
CCCCN1C(C(=O)c2ccccc2)=C(OC(=O)CC)c2ccccc2S1(=O)=O,15.8µM*,?,-24.3%[10.9 µM],-21.4%,.,.
COc1ccc(-c2cn3cccnc3n2)cc1NC(=O)Nc1cc(C)ccc1C,?,?,-18.9%[10.9 µM],15.8µM*,.,.
O=S(=O)(c1ccccc1)N1CCC2(CCCN(c3cccc(-c4ccccc4)c3)C2)CC1,-1.4%,1.9%[11.4 µM],.,-2.4%,2.4%,13.5%
O=C(c1cc(-c2cccc(O)c2)on1)N1CCOCC1,?,8.3%,-77.4%,10µM*,-4.8%,-1.8%
Cc1cc(C)cc(Nc2nc3ccccc3nc2-n2nc(C)cc2C)c1,4.0%,8.8%,4.3%[10.9 µM],7.8%,.,.
CN(C)c1ccc(-c2nc(-n3ccnc3)c3ccccc3n2)cc1,12.6µM*,-0.5%[11.4 µM],-79.4%,10µM*,?,-30.2%
CC(C)c1ccc(NC(=O)Cn2nnc(C(=O)NCc3ccc(Cl)cc3)c2N)cc1,2.8%,?,18.6%[10.9 µM],0.1%,.,.
CN(C)c1ccc(CNC(=O)Cn2ccc3cc(S(=O)(=O)N4CCCCCC4)ccc32)cc1,1.2%,?,-13.0%[10.9 µM],-5.9%,.,.
COc1ccc(/C=N/n2c(-c3ccco3)nc3ccccc3c2=O)cc1,4.9%,.,.,-4.8%,.,.
CCOC(=O)c1cnc2ccc(C)cc2c1Nc1ccc(N(CC)CC)cc1,12.6µM*,?,-12.9%[10.9 µM],-6.7%,.,.
Cc1cc(C)cc(-n2c(SCC(=O)N3CCc4ccccc43)nc3c([nH]c4ccccc43)c2=O)c1,-12.9%,-1.7%,-4.3%[10.9 µM],0.8%,.,.
Brc1ccc(-c2cn3cc(Cc4ccccc4)sc3n2)cc1,?,6.4%,-6.3%[10.9 µM],-27.5%,.,.
O=C(N1CCCCC1)C1(c2ccccc2)CCOCC1,18.4%,0.5%,-8.3%,6.7%,?,15.8µM*
CCCCS/C(=C(/C#N)C(N)=O)c1cc2c([nH]1)CCCC2,124.4%,?,9.0%,-2.4%,?,5.01µM*
O=C(CCS(=O)(=O)c1nc(-c2cccs2)cc(C(F)(F)F)n1)Nc1cccc(O)c1,12.6µM*,0.4%,7.1%[10.9 µM],?,.,.
Cc1cccc(-n2nnnc2SCn2nnc3ccccc3c2=O)c1,-5.7%,2.1%,-1.0%,-3.8%,?,25.1µM*
CCC/C=C(\CCC)C(NC(=O)c1ccc(C(=O)OC)cc1)c1ccc(C(=O)OC)cc1 (stereo not drawn),-5.0%,.,9.2%,9.3%,?,?
CCC(C)(C(=O)NC1CCCCC1)N(Cc1ccco1)C(=O)c1ccc2c(c1)OCO2 (stereo not drawn),-0.9%,2.3%,-9.5%,34.2%,?,7.94µM*
COc1ccc(OC)c(NC(=O)c2cc3sccc3n2C)c1,-13.3%,5.9%,-9.4%,0.7%,?,25.1µM*
CC(C)Oc1ccc(C(=O)NCC(c2ccc(N(C)C)cc2)N2CCc3ccccc32)cc1 (stereo not drawn),-14.2%,3.3%,3.9%[10.9 µM],7.3%,.,.
SMILES,p53ts 39C kill,IkB signaling,Peg3 imprint,p53ts 32C kill,TSHR agonist,HEK293 cAMP cs
COC(=O)Cn1c(C(=O)N2CCCC2)cc2c1C[C@H]1CN(C(=O)c3ccccc3)[C@@](Cc3ccccc3)(C(=O)OC)[C@@H]21,3.7%,.,-3.4%,3.4%,?,20µM*
COc1cc(S(=O)(=O)N2CCCCCC2)c(OC)cc1Br,2.8%,-0.4%,-11.3%,-0.6%,?,15.8µM*
COc1cc2c(cc1OC)C(COc1ccccc1OC)N(C(=O)CC(C)C)CC2 (stereo not drawn),-7.8%,-0.7%,-10.2%[10.9 µM],-6.9%,.,.
Cc1cc2ccc(OC(=O)c3ccc(N=C(N)N)cc3)cc2oc1=O,16.6%[9.22 µM],1.9%[11.4 µM],-3.4%[10.9 µM],12.4%[9.22 µM],-0.7%[11.4 µM],-6.3%[11.4 µM]
CSc1cccc(NC(=O)C2CCCN(S(=O)(=O)c3ccc4c(c3)CCCN4C(C)=O)C2)c1 (stereo not drawn),-22.2%,0.5%,-7.9%[10.9 µM],-2.5%,.,.
CCc1cccc(-n2nnc(-c3nsc(NC(=O)c4cccs4)n3)c2C)c1,10µM*,-1.0%,-20.1%[10.9 µM],-19.1%,.,.
Fc1ccc(Cc2cn3cc(-c4ccccc4)nc3s2)cc1,2.51µM*,?,-20.0%[10.9 µM],3.16µM*,.,.
Cc1ccc(C2CCN(C(=O)Nc3ccccc3)C2)cc1 (stereo not drawn),?,?,-48.3%,?,?,?
CCc1ccc(NC(=O)C(=O)NCC(c2cccnc2)N2CCOCC2)cc1 (stereo not drawn),?,?,-13.9%[10.9 µM],?,.,.
CC(C)c1ccc(NC(=O)C2CCCN2S(=O)(=O)c2ccc3nc(-c4ccccc4)[nH]c3c2)cc1 (stereo not drawn),-13.8%,2.1%,-13.4%[10.9 µM],16.0%,.,.
CCOC(=O)CSc1nnc2n(-c3ccccc3)c(=O)c3c4c(sc3n12)CC(C(C)(C)C)CC4 (stereo not drawn),?,?,-10.0%[10.9 µM],?,.,.
O=C(c1ccc(-c2ccccc2)cc1)N1CCN(c2ncccn2)CC1,1.8%,0.5%,12.1%,5.7%,?,25.1µM*
Cc1cccc(NC(=O)CSc2nnc3[nH]c(=O)cc(-c4ccccc4)n23)c1C,1.26µM*,3.1%,-4.5%[10.9 µM],2.1%,.,.
CC(C)c1cc(C(=O)Nc2ccc3c(c2)OCO3)no1,?,?,-58.5%,15.8µM*,12.9%,8.1%
CCC(C)Nc1ncnc2c1cnn2-c1ccc(F)cc1 (stereo not drawn),7.94µM*,?,-8.7%[10.9 µM],?,.,.
CCOC(=O)c1cnc(-n2nc(C)cc2C)nc1NCc1ccccc1,?,?,-21.1%,?,?,20µM*
Cc1cccc(OCc2nc(C#N)c(NCc3ccc4c(c3)OCO4)o2)c1,-7.8%,?,.,2.7%,?,15.8µM*
